Each structure is given as a SMILES string. Results filed as inconclusive are left out. Where a call stands in place of a potency, no number is given. Activity calls are given as the source filed them. Calls follow the shape of the dose curve; as a rule, active = well fitted cell-killing curve with a large enough effect in the repeat runs; inconclusive = weak or mixed curves, or effect the other way; inactive = no such curve, though single readings can be large or run the other way.

The assay is described as follows: qHTS assay for small molecule activators of the heat shock response signaling pathway - cell viability counter screen (AID 743209). Also: nearly all actives have a fitted effect of over 50% in size. Particulars: HSE-bla HeLa viability, CellTiter-Glo luminescence, 5 h; series mostly up to 62.6 µM. The source says:
U.S. Tox21 Program National Center for Advancing Translational Sciences [NCATS] NIH Chemical Genomics Center [NCGC] U.S. Environmental Protection Agency [EPA] National Institutes of Environmental Health Sciences [NIEHS] National Toxicology Program [NTP] U.S. Food and Drug Administration [FDA] Tox21 Assay Overview: Various chemicals, environmental and physiological stress conditions may lead to the activation of heat shock response/ unfolded protein response (HSR/UPR). There are three heat shock transcription factors (HSFs) (HSF-1, -2, and -4) mediating transcriptional regulation of the human HSR. To identify the compounds that activate HSR signaling, HSE-bla HeLa cell line (Invitrogen, Carlsbad, CA, USA) containing a beta-lactamase reporter gene under the control of the heat shock response elements was used to screen Tox21 10K compound library. The cytotoxicity of the Tox21 compound library against the HSE-bla HeLa cell line was tested in parallel by measuring the cell viability using CellTiter-Glo assay (Promega, Madison, WI) in the same wells.
Tox21 Assay Protocol Summary: The CellSensor HSE-bla HeLa cells (Invitrogen, Carlsbad, CA, USA) were dispensed at 1500 cells/6uL/well into 1536-well black wall/clear bottom plates using a Multidrop combi (Thermo Fisher Scientific, Waltham, MA) dispenser. After the assay plates were incubated at 37 C and 5% CO2 overnight, 23 nL of compounds dissolved in DMSO, positive controls or DMSO only was transferred to the assay plate by a Pintool station (Kalypsys, San Diego, CA). The plates were incubated at 37 C for 5 h. After 1 uL of LiveBLAzerTM B/G FRET substrate was added using a Flying Reagent Dispenser (FRD, Beckman Coulter, Indianapolis, IN, USA), the plates were incubated at room temperature for 2.5 h, and fluorescence intensity was measured by an Envision plate reader (PerkinElmer, Shelton, CT). For cell viability readout that measures cytotoxicity, 3 ul/well of CellTiter-Glo reagent was added into the assay plates using a FRD. After 30 min incubation at room temperature, the luminescence intensity in the plates was measured using a ViewLux (PerkinElmer) plate reader.
For `Cc1ccccc1CCl`, the Potency entry was “inactive”.

As to `COC(N)=O`, the Potency entry is “inactive”.

With `NNC(=O)c1cccnc1`, the Potency entry was “inactive”.

Turning to `OC(c1ccc(Cl)cc1)(c1ccc(Cl)cc1)c1cccnc1`, the Potency result is “inactive”.

Consider `CC1CC(CC2CCC(N)C(C)C2)CCC1N` (stereo not given), for which the Potency result is “inactive”.

As for `O=C(NC(=O)c1c(F)cccc1F)Nc1ccc(OC(F)(F)C(F)OC(F)(F)F)c(Cl)c1` (stereo not given), the Potency entry was “inactive”.

On to `CC1Sc2c(C(=O)O)c(=O)c3cc(F)c(N4CCNCC4)cc3n21` (stereo not given), for which the Potency result is “inactive”.

On to `N#Cc1ccc(Cl)cc1`, for which the Potency result was “inactive”.

Take `COP(=S)(Oc1cc(Cl)c(Br)cc1Cl)c1ccccc1` (stereo not given): the Potency result was “inactive”.

For `O=Cc1ccc(Cl)cc1Cl`, the Potency entry is “inactive”.

On to `CC(C)(Cl)[N+](=O)[O-]`, for which the Potency entry is “inactive”.

On to `COCCOCCO`, for which the Potency entry was “inactive”.

Regarding `O=C(NC(=O)c1c(F)cccc1F)Nc1cc(Cl)c(Oc2ncc(C(F)(F)F)cc2Cl)c(Cl)c1`, the Potency result was “inactive”.

On to `CCO[C@H]1O[C@@H]2OC3(C)CC[C@H]4[C@H](C)CC[C@@H]([C@H]1C)[C@@]24OO3`, for which the Potency entry was “inactive”.

As to `CCC(Cl)CCl` (stereo not given), the Potency result was “inactive”.

`COc1c(C(C)(C)C)cc([N+](=O)[O-])c(C)c1[N+](=O)[O-]`: the Potency entry was “inactive”.

In the case of `CCOP(=S)(OCC)SCn1nnc2ccccc2c1=O`, the Potency entry is “inactive”.

Turning to `CN(C)c1ccc(N(C)C)cc1`, the Potency result was “inactive”.

Consider `CCOC(=O)COc1cc(-c2nn(C)c(OC(F)F)c2Cl)c(F)cc1Cl`, for which the Potency result is “inactive”.

For the compound `C=CC[C@]1(O)CC[C@H]2[C@@H]3CCC4=CC(=O)CCC4=C3C=C[C@@]21C`, the Potency entry is “inactive”.

Regarding `ClC=C(Cl)Cl`, the Potency entry was “inactive”.

On to `Cc1cc(=O)[nH]o1`, for which the Potency entry was “inactive”.

As to `COC1=CC(=O)O[C@@H](CCc2ccccc2)C1`, the Potency result was “inactive”.

`COP(=S)(OC)Oc1cc(Cl)c(I)cc1Cl`: the Potency entry is “inactive”.

Regarding `CCOP(=O)(OCC)O/C(=C/Cl)c1ccc(Cl)cc1Cl`, the Potency result was “inactive”.

On to `O=C(Nc1ccccc1)Nc1ccnc(Cl)c1`, for which the Potency result is “inactive”.

As for `C=C(C#N)CCC#N`, the Potency entry is “inactive”.

Regarding `ClCc1cccc(Cl)c1`, the Potency result is “inactive”.

Take `CCCCN=C=O`: the Potency result was “inactive”.

In the case of `CC1(C)CCC(Cc2ccc(Cl)cc2)C1(O)Cn1cncn1` (stereo not given), the Potency result was “inactive”.

Regarding `CC(C)N(CCC(C(N)=O)(c1ccccc1)c1ccccn1)C(C)C` (stereo not given), the Potency entry is “inactive”.

Regarding `CNP(=O)(OC)Oc1ccc(C(C)(C)C)cc1Cl` (stereo not given), the Potency result is “inactive”.

For `CO/N=C(/C(=O)OC)c1ccccc1COc1ccccc1C`, the Potency result was “inactive”.

On to `O=[N+]([O-])c1cc(C(F)(F)F)cc([N+](=O)[O-])c1Cl`, for which the Potency result was “inactive”.

For `C=CCCl`, the Potency result is “inactive”.

For the compound `CCCCC(O)(Cn1cncn1)c1ccc(Cl)cc1Cl` (stereo not given), the Potency result is “inactive”.

`CCOC(=O)CBr`: the Potency entry is “inactive”.

Turning to `N#Cc1cc(I)c(O)c(I)c1`, the Potency result is “inactive”.

For `CN1[C@@H]2CC[C@H]1CC(OC(=O)c1cc(Cl)cc(Cl)c1)C2` (stereo not given in full), the Potency entry is “inactive”.

In the case of `II`, the Potency entry is “inactive”.

Values taken from PubChem BioAssay (Tox21).
